Out of some 62,000 compounds screened, about 95 (0.2%) were called active. This excerpt belongs to a sample that is enriched for actives. A number with no mark means an inactive call.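 Rule for the calls: active = inhibition above 20% in each of the two mixture wells holding the compound; inactive = inhibition of 20% or less in either well.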
Target: Cathepsin G (Homo sapiens) (UniProt P08311)
Experiment: human cathepsin G inhibitors, primary screen, biochemical, pooled compound mixtures, AMC fluorescence (AID 581);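 note: 0% = enzyme control without mixture and 100% = blank lacking enzyme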
Settings: purified enzyme, AMC-tetrapeptide fluorescence, active compounds read high, screened at 5 µM (by protocol)

Cathepsin G (Homo sapiens), sequence (P08311 21-244 limits assumed): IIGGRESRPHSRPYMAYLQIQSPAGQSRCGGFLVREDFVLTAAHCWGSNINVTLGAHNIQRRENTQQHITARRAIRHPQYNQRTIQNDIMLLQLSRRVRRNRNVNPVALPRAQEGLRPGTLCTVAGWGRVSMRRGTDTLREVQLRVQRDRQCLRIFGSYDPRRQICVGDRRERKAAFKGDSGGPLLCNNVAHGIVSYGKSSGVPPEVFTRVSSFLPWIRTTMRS

Row | SMILES | inhibition
1 | COC(=O)c1ccccc1NC(=O)C1CCN(S(=O)(=O)c2cc(OC)ccc2OC)CC1 | 2.31%
2 | Oc1c(C(c2ccccn2)N2CCOCC2)ccc2cccnc12 (stereo not drawn) | 13.3%
3 | O=C(Cn1c(=O)sc2ccccc21)Nc1ccc2c(c1)OCCO2 | 1.24%
4 | COc1ccc2nc(N3CCCC(O)C3)c(C#N)cc2c1 (stereo not drawn) | 7.5%
5 | COc1cccc(C2/C(=C(/O)c3ccncc3)C(=O)C(=O)N2CCCN(C)C)c1 (stereo not drawn) | 6.68%
6 | c1ccc2cc(OCCN3CCCC3)ccc2c1 | -4.75%
7 | Cc1c(C(=O)OCC(=O)N(CCC#N)c2ccccc2)oc2c1ccc1ccccc12 | 10.9%
8 | COc1ccc(C2C(C#N)=C(N)Oc3cc(N)ccc32)cc1OC (stereo not drawn) | -2.81%
9 | CC(C)C(=O)Nc1cccc(C(=O)Nc2ccc3c(c2)OCO3)c1 | 10.1%
10 | COc1ccc(C)c2sc(=NC(=O)c3ccc(C#N)cc3)n(C)c12 | 1.85%
11 | COc1ccc(C(=O)Cn2nnc(-c3ccc(N4CCOCC4)cc3)n2)cc1OC | 2.19%
12 | COc1ccc(C)cc1S(=O)(=O)NC1CCCCC1 | 3.27%
13 | CSc1ccc(-c2c(C#N)c(N)nc3c2c(C)nn3-c2ccccc2)cc1 | 5.96%
14 | CCCCn1nc(C(=O)N2CCc3ccccc32)c2ccccc2c1=O | -0.085%
15 | CCCN1CCN(C(=O)Cn2ncc3ccccc32)CC1 | -11.9%
16 | CCOC(=O)c1nnn(-c2nonc2OC)c1-c1ccccc1 | -2.37%
17 | COc1ccccc1N1CCN(CCCCOc2ccc(F)cc2)CC1 | 13.1%
18 | O=C(CCCn1c(=O)oc2ccccc21)Nc1cccnc1 | -1.41%
19 | COc1ccc(C(=O)n2nc(-c3ccc(C)cc3)nc2N)cc1OC | 44% (active)
20 | C/C(N)=C(\C#N)C(=O)NCCc1ccccn1 | 2.5%
21 | COc1ccc(C2CC(c3ccccc3)Nc3ncnn32)cc1 (stereo not drawn) | -0.07%
22 | CCOC(=O)N1CCN(CC(=O)c2ccc3c(c2)CCN3)CC1 | 10.3%
23 | Cc1ccc(-n2c(N)c(C(=O)N3CCOCC3)sc2=S)c(C)c1 | 11.4%
24 | COc1ncnc2c1N=C1CC(C)(C)CC(N)=C1S2 | -6.43%
25 | Cc1ccc(S(=O)(=O)N2CCN(Cc3cccc(C)c3O)CC2)cc1 | 2.48%

Row | SMILES | inhibition
26 | COc1ccc(C(=O)n2nc(-c3ccc(Cl)cc3)nc2N)cc1OC | 37.8% (active)
27 | CCOC(=O)c1ccc(NC(=O)Cn2nnc(-c3ccc(C)cc3)n2)cc1 | -7.1%
28 | N#CC1=C(N)Oc2n[nH]c(CSc3ccccc3)c2C12C(=O)Nc1ccccc12 (stereo not drawn) | 13.8%
29 | NC(=O)C1(N2CCCCC2)CCN(C(=O)c2ccc(C#Cc3ccccc3)o2)CC1 | 11.6%
30 | CCOc1cc(CO)ccc1OCC(=O)N1CCCCC1 | 4.5%
31 | CC1(C)Cc2ccccc2-c2nc(CN3CCOCC3)[nH]c(=O)c21 | 3.33%
32 | O=C(Nc1ccc(S(=O)(=O)N2CCCC2)cc1Cl)C1=COCCO1 | -0.78%
33 | COc1ccc(-n2c(SCC(=O)OC(C)C)nnc2-c2ccccn2)cc1 | 7.94%
34 | CCCOc1ccc(N2CC(C(=O)Nc3ccccn3)CC2=O)cc1 (stereo not drawn) | 1.22%
35 | Cc1noc(C)c1C(=O)Nc1ccccn1 | -18.6%
36 | O=C(CSc1nnc(-c2cccs2)n1Cc1ccco1)c1ccc2c(c1)OCO2 | 7.29%
37 | CCOC(=O)N1CCN(C(=O)c2ccc(CN(c3ccc(C)c(C)c3)S(C)(=O)=O)cc2)CC1 | 11.3%
38 | CCCc1nc2ccccc2c(=O)n1/N=C/c1ccc(O)c(O)c1 | 2.2%
39 | O=c1nc(N2CCOCC2)nc2n1CCO2 | 1.08%
40 | CCOc1ccc(C(=O)N(Cc2ccc(N(C)C)cc2)C2CCS(=O)(=O)C2)cc1 (stereo not drawn) | 7.67%
41 | COc1ccc(S(=O)(=O)NC2(C(F)(F)F)N=C3SCCN3C2=O)cc1 (stereo not drawn) | 11.4%
42 | COc1ccc(-c2nc(CS(=O)CC(=O)N3CCc4ccccc4C3)c(C)o2)cc1 (stereo not drawn) | 2.91%
43 | O=C(Nc1ccc2c(c1)OCO2)C1CC(c2c(F)cccc2Cl)=NO1 (stereo not drawn) | 9.79%
44 | O=C(COc1ccccc1Cl)Nn1cnnc1 | 3.79%
45 | NC(=O)c1ccccc1NC(=O)c1ccccc1F | 1.67%
46 | COC(=O)Nc1c(C)n(C)n(-c2ccccc2)c1=O | 11.2%
47 | Cn1c(-c2ccc(C(=O)c3ccccc3)s2)nc2ccccc21 | 2.31%
48 | CCOC(=O)c1csc(NC(=O)c2ccc(S(=O)(=O)N3CCCC3)cc2)n1 | -0.28%
49 | Cc1nn(Cc2ccc(Cl)c(Cl)c2)c(C)c1NC(=O)c1cc(C2CC2)on1 | -8.5%
50 | CN(C)c1ccnc2sc3c(=O)n(Cc4ccccc4)cnc3c12 | -4.39%

Row | SMILES | inhibition
51 | Cc1cc(C)nc(N2C(=O)CC(Cc3ccccc3)C2=O)n1 (stereo not drawn) | -4.68%
52 | CN(C)c1ccc(CNC23CN4CN(CN(C4)C2)C3)cc1 | -0.235%
53 | O=C(CSc1nnc(-c2ccco2)n1CC1CCCO1)c1ccccc1 (stereo not drawn) | 10.9%
54 | Cc1nc(-c2ccc(NC(=O)c3cccs3)cc2)cs1 | 8.02%
55 | CC1C=CCC2C(=O)N(c3cccc(C(=O)N4CCCCCC4)c3)C(=O)C12 (stereo not drawn) | 9.22%
56 | O=C(CN1CCOCC1)N1CCCc2c1c(=O)oc1ccc(OCc3ccccc3)cc21 | -5.32%
57 | O=C(Cn1nc(Cc2cccnc2)c2ccccc2c1=O)NCC1COc2ccccc2O1 (stereo not drawn) | 8.5%
58 | CN(c1ccc(C(=O)NCCC2=CCCCC2)cc1)S(C)(=O)=O | 1.87%
59 | COc1ccc(Cl)cc1NC(=O)C1CC(=O)N(c2ccc(F)cc2)C1 (stereo not drawn) | 8.25%
60 | CCc1nc(Nc2ccc3nccnc3c2)c2oc3ccccc3c2n1 | -2.89%
61 | CNC(=O)n1ccc(C(=O)N2CCCCC2)n1 | 11%
62 | COc1ccc(N(Cc2cc3cc(OC)ccc3[nH]c2=O)S(C)(=O)=O)cc1 | -3.1%
63 | Cc1ccccc1CSc1nnc(-c2cccnc2)n1N | 14.2%
64 | Cn1cccc1Cc1nnc(SCC(=O)NCc2ccc3c(c2)OCO3)n1CCc1ccccc1 | 10.5%
65 | CCOC(=O)CNC(=O)CSc1nnc(-c2cccc(OC)c2)n1CC | -5.21%
66 | Cc1ccccc1OCCC(=O)Nc1c(C)n(C)n(-c2ccccc2)c1=O | 16.9%
67 | COc1ccc2c(c1)CCc1c(C(=O)N3CCc4ccccc4C3)noc1-2 | 35% (active)
68 | CC1(C)CC(=O)c2cc(OCC(=O)NCC3CCCO3)ccc2O1 (stereo not drawn) | 4.79%
69 | Cc1cc(NC(=O)CN2CCC(O)(c3cccc(F)c3)CC2)no1 | 5.96%
70 | O=C(NC1CCCCC1)c1ccc2c(=O)n(CC3CCCO3)c(=O)[nH]c2c1 (stereo not drawn) | -1.31%
71 | O=C(c1cccnc1NCc1ccccc1)N1CCOCC1 | -5%
72 | Cn1c(=O)c2c(n(Cc3ccccc3)c1=O)NC(=O)C2CC(=O)N1CCc2ccccc2C1 (stereo not drawn) | 4.22%
73 | CCCN1Cc2cccc(C(=O)NCc3ccccc3)c2C1=O | -0.625%
74 | Cc1cc(C(F)(F)F)nn1-c1nc(-c2ccco2)cc(C(F)(F)F)n1 | -9.21%
75 | COc1ccc2c(c1)CCc1c(C(=O)Nc3c(C)n(C)n(-c4ccccc4)c3=O)noc1-2 | 34.3% (active)

Row | SMILES | inhibition
76 | CSc1nsc(SC)c1NC(=O)OC1CCCCC1 | 7.19%
77 | CN(C)/C=C1/Nc2ccccc2C1=O | -0.82%
78 | O=C(Cn1c(-c2ccc(Cl)cc2)noc1=O)N1CCN(c2ccccc2F)CC1 | 7.96%
79 | O=C1CCCC(O)=C1C=NCCc1ccccc1 | 33.4% (active)
80 | CCOC(=O)CSc1nnc(-c2ccncc2)o1 | 7.88%
81 | O=C(CCN1C(=O)COc2ccccc21)NCCCN1CCN(c2ccc(F)cc2)CC1 | -3.54%
82 | O=C(c1ccco1)N1CCN=C1SCc1cccc(Cl)c1 | -1.57%
83 | N#Cc1c(/N=C/N2CCCC2)oc(-c2ccccc2)c1-c1ccccc1 | 9.67%
84 | COCCNC(=O)C(C#N)c1nc2ccccc2nc1N1CCN(Cc2ccc3c(c2)OCO3)CC1 (stereo not drawn) | 8.39%
85 | Cc1ccc(N2C(=O)c3oc4ccccc4c(=O)c3C2c2cccnc2)nc1 (stereo not drawn) | 10.5%
86 | Cn1c(=O)[nH]c(=O)c2c1nc(N(CCO)Cc1ccccc1)n2Cc1ccccc1Cl | 5.71%
87 | Cn1c(CC(=O)Nc2ccccc2)nnc1SCC(=O)c1ccccc1 | -0.18%
88 | O=C(CCN1C(=O)C2C3C=CC(C3)C2C1=O)Nc1ccccc1F (stereo not drawn) | 6.93%
89 | c1cc(-n2cnnn2)ccc1NC1=NCCC1 | -2.07%
90 | O=C(CSc1nnc(-c2ccoc2)o1)N1CCOCC1 | 1.64%
91 | CN(Cc1ccccc1)C(=O)CCNC(=O)Cn1cnc2ccccc2c1=O | -3.7%
92 | CCCCn1c(SCc2ncc(-c3ccccc3)o2)nc2cc(S(N)(=O)=O)ccc21 | 13.9%
93 | CCOC(=O)c1ccc(NC(=O)CS(=O)(=O)c2cn(CC)c3ccccc23)cc1 | 29.3% (active)
94 | CCS(=O)(=O)NCCc1ccc(OC)c(OC)c1 | 13.1%
95 | COc1ccc(CC(=O)n2nc(-c3cccnc3)nc2N)cc1 | 14.7%
96 | Nc1c(C(=O)NCc2ccccc2)nnn1Cc1cccc(Cl)c1 | -2.37%
97 | COc1cc2[nH]c(=S)n(Cc3ccc(C)o3)c(=O)c2cc1OC | -0.64%
98 | O=C(NCCCN1CCCCCC1)c1ccc(N2CCCC2=O)cc1 | 1.79%

Source: PubChem BioAssay AID581 (PCMD, 2007)
